In PubChem BioAssay AID1159580 (chemical genetic matrix, 2015):
“And” between values parts separate entries of the source, which are not always exact repeats. Identical values can stand only once. In all, about 5,500 compounds went through this assay and about 2,000 (36%) were called active. Not shown: some 18% with an inconclusive outcome. No stated cut-off is given here; in the data, active means normalized growth mostly below about 0.91 (no sharp cut-off); inconclusive means no clear call, values can overlap the other calls; inactive means mostly above about 0.92. The list shows a part of the results.

Assay: chemical genetic growth profiling, strain panel (AID 1159580);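 further: tested at 20 µM; growth read once vehicle control cultures reached saturation at 30 °C; 1 = growth at the plate median or of vehicle wells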
Conditions: S. cerevisiae deletion strains, growth OD

Measured: normalized growth

CCOC(=O)OC(C)OC(=O)C1N2C(=O)C(NC(=O)[C@H](N)c3ccccc3)C2SC1(C)C (some centres undefined)
inactive: locus YAL013W, strain DEP1, stronger effect = lower value 0.98 | locus YAL021C, strain ccr4, stronger effect = lower value 0.986 | locus YAL026C, strain drs2, stronger effect = lower value 0.981 | locus YAL030W, strain snc1, stronger effect = lower value 0.98 | locus YBL061C, strain skt5, stronger effect = lower value 0.978 | locus YBR009C, strain hhf1, stronger effect = lower value 0.992 | locus YBR021W, strain FUR4, stronger effect = lower value 1.03 | locus YBR023C, strain chs3, stronger effect = lower value 0.986 | locus YBR171W, strain sec66, stronger effect = lower value 0.968 | locus YBR229C, strain ROT2, stronger effect = lower value 0.961 | locus YBR231C, strain swc5, stronger effect = lower value 0.987 | locus YBR279W, strain paf1, stronger effect = lower value 0.989 | locus YCL011C, strain gbp2, stronger effect = lower value 0.965 | locus YCL016C, strain dcc1, stronger effect = lower value 0.993 | locus YCL029C, strain bik1, stronger effect = lower value 0.988 | locus YCL061C, strain MRC1, stronger effect = lower value 0.998 | locus YCL069W, strain vba3, stronger effect = lower value 0.998 | locus YCR088W, strain abp1, stronger effect = lower value 0.985 | locus YDL005C, strain med2, stronger effect = lower value 0.983 | locus YDL035C, strain GPR1, stronger effect = lower value 0.984 | locus YDL040C, strain nat1, stronger effect = lower value 0.989 | locus YDL074C, strain BRE1, stronger effect = lower value 0.917 | locus YDL101C, strain DUN1, stronger effect = lower value 0.97 | locus YDL134C, strain PPH21, stronger effect = lower value 0.998 | locus YDL185W, strain tfp1, stronger effect = lower value 0.975 | locus YDL192W, strain arf1, stronger effect = lower value 0.985 | locus YDR001C, strain nth1, stronger effect = lower value 0.983 | locus YDR069C, strain doa4, stronger effect = lower value 0.993 | locus YDR101C, strain arx1, stronger effect = lower value 0.962 | locus YDR137W, strain rgp1, stronger effect = lower value 0.994 | locus YDR159W, strain sac3, stronger effect = lower value 1 | locus YDR162C, strain NBP2, stronger effect = lower value 0.989 | locus YDR195W, strain ref2 0.985 | locus YDR297W, strain sur2, stronger effect = lower value 0.977 | locus YDR318W, strain mcm21, stronger effect = lower value 0.992 | locus YDR334W, strain swr1, stronger effect = lower value 0.943 | locus YDR335W, strain msn5, stronger effect = lower value 0.979 | locus YDR388W, stronger effect = lower value 0.991 | locus YDR392W, strain spt3, stronger effect = lower value 0.946 | locus YDR502C, strain sam2, stronger effect = lower value 0.99 | locus YEL003W, strain gim4, stronger effect = lower value 0.98 | locus YEL037C, strain rad23, stronger effect = lower value 0.987 | locus YEL061C, strain CIN8 (second series), stronger effect = lower value 0.984 | locus YEL061C, strain CIN8, stronger effect = lower value 0.976 | locus YER015W, strain faa2, stronger effect = lower value 0.981 | locus YER016W, strain bim1, stronger effect = lower value 0.99 | locus YER110C, stronger effect = lower value 0.982 | locus YER111C, strain swi4, stronger effect = lower value 0.985 | locus YER155C, strain BEM2 (second series), stronger effect = lower value 0.995 | locus YER155C, strain BEM2, stronger effect = lower value 0.992 | locus YER167W, strain BCK2, stronger effect = lower value 0.997 | locus YFR010W, strain ubp6, stronger effect = lower value 0.977 | locus YGL078C, strain dbp3, stronger effect = lower value 0.974 | locus YGL086W, strain mad1, stronger effect = lower value 0.966 | locus YGL167C, strain pmr1, stronger effect = lower value 0.991 | locus YGL173C, strain kem1, stronger effect = lower value 0.975 | locus YGL227W, strain vid30, stronger effect = lower value 0.993 | locus YGL240W, strain doc1, stronger effect = lower value 0.984 | locus YGL248W, strain PDE1, stronger effect = lower value 0.969 | locus YGL253W, strain hxk2, stronger effect = lower value 0.971 | locus YGR135W, strain pre9, stronger effect = lower value 1.04 | locus YGR252W, strain gcn5, stronger effect = lower value 0.945 | locus YHR013C, strain ard1, stronger effect = lower value 0.967 | locus YHR027C, strain rpn1, stronger effect = lower value 0.963 | locus YHR030C, strain SLT2, stronger effect = lower value 0.996 and 1.02 | locus YHR079C, strain IRE1 (second series), stronger effect = lower value 0.993 | locus YHR079C, strain IRE1, stronger effect = lower value 0.98 | locus YHR094C, strain hxt1, stronger effect = lower value 0.984 | locus YHR129C, strain ARP1, stronger effect = lower value 0.993 | locus YHR142W, strain chs7, stronger effect = lower value 0.954 | locus YHR200W, strain rpn10, stronger effect = lower value 0.997 | locus YIL066C, strain RNR3, stronger effect = lower value 0.944 | locus YIL073C, strain SPO22, stronger effect = lower value 0.966 | locus YIL125W, strain kgd1, stronger effect = lower value 0.995 | locus YIR030C, strain dcg1, stronger effect = lower value 0.986 | locus YJL092W, strain hpr5, stronger effect = lower value 0.994 | locus YJL095W, strain BCK1 (second series), stronger effect = lower value 0.994 | locus YJL095W, strain BCK1, stronger effect = lower value 0.949 and 0.988 | locus YJL115W, strain asf1, stronger effect = lower value 0.974 | locus YJL129C, strain trk1, stronger effect = lower value 1.01 | locus YJL134W, strain LCB3, stronger effect = lower value 0.992 | locus YJL154C, strain vps35, stronger effect = lower value 0.989 | locus YJL164C, strain tpk1, stronger effect = lower value 0.975 | locus YJL166W, strain qcr8, stronger effect = lower value 0.971 | locus YJL168C, strain set2, stronger effect = lower value 0.984 | locus YJL187C, strain SWE1 (second series), stronger effect = lower value 0.935 | locus YJL187C, strain SWE1, stronger effect = lower value 0.989 | locus YJR043C, strain POL32, stronger effect = lower value 0.98 | locus YJR066W, strain TOR1, stronger effect = lower value 0.966
